Here are results for four compounds from PubChem BioAssay (EPA / NIEHS).

As usually defined, the AC50 is the concentration at which the activity in the assay is half-maximal.

Calls of active or inactive are those of the source. How the source made its calls: active means hit-call score of the fitted dose curve at least 0.9, where 1 is the maximum; inactive means score below 0.9.

Holding throughout (conditions): mRNA level, 48 h; actives raise or lower the signal
Read-out in assay [1]: ABC Transporter (ABCC2), ABCC2 (gene 1244)
In words: LTEA_HepaRG_ABCC2: Life Technologies and Expression Analysis (LTEA) Assay for ABC Transporter (ABCC2) using HepaRG (AID 2283464). The gist of the method:
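Endpoint is ABCC2 transcript level from qRT-PCR, normalized to three housekeeping genes and fitted bidirectionally relative to DMSO. Human HepaRG cells received test chemical for 48 h at up to 100 uM (8 points, half-log steps, 0.5% DMSO), duplicate wells.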

Read-out in assay [2]: Broad substrate specificity ATP-binding cassette transporter ABCG2 (Homo sapiens) (UniProt Q9UNQ0)
In words: LTEA_HepaRG_ABCG2: Life Technologies and Expression Analysis (LTEA) Assay for ABC Transporter (ABCG2) using HepaRG (AID 2283465). The method in brief: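 HepaRG, 48 h exposure, 8-pt half-log series from 100 uM, 0.5% DMSO vehicle, duplicates. Readout: ABCG2 transcript by qRT-PCR (Fluidigm array), housekeeping-normalized; bidirectional curve fit relative to DMSO baseline.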

Read-out in assay [3]: ATP-citrate lyase (ACLY), ACLY (gene 47)
In words: LTEA_HepaRG_ACLY: Life Technologies and Expression Analysis (LTEA) Assay for ATP-citrate lyase (ACLY) using HepaRG (AID 2283466). The gist of the method:
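qRT-PCR readout of ACLY transcript after 48 h chemical treatment of HepaRG cells; expression normalized to three housekeeping genes. Eight-point half-log series, highest 100 uM, 0.5% DMSO vehicle. Gain or loss fitted against DMSO baseline.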

Read-out in assay [4]: Peroxisomal acyl-coenzyme A oxidase 1 (ACOX1) gene, ACOX1 (gene 51)
The experiment in a line: LTEA_HepaRG_ACOX1: Life Technologies and Expression Analysis (LTEA) Assay for Peroxisomal acyl-coenzyme A oxidase 1 (ACOX1) gene using HepaRG (AID 2283467). The gist of the method:
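HepaRG, 48 h chemical exposure, 8-pt half-log series from 100 uM top, 0.5% DMSO vehicle, duplicates. Readout: ACOX1 mRNA by Fluidigm qRT-PCR, housekeeping-normalized; bidirectional fit vs DMSO baseline.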

Read-out in assay [5]: Alkaline Phosphatase, Placental (ALPP) gene, ALPP (gene 250)
The experiment in a line: LTEA_HepaRG_ALPP: Life Technologies and Expression Analysis (LTEA) Assay for Alkaline Phosphatase, Placental (ALPP) gene using HepaRG (AID 2283468). The method in brief:
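ALPP transcript level, measured by qRT-PCR and normalized to three housekeeping genes (ACTB, GAPDH, POLR2A), after 48 h dosing of differentiated HepaRG in serum-free induction medium. Top concentration 100 uM with half-log dilutions (8 points, 0.5% DMSO, duplicates); bidirectional fitting relative to DMSO.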

Read-out in assay [6]: Bcl-2 (BAD) gene, BAD (gene 572)
The experiment in a line: LTEA_HepaRG_BAD: Life Technologies and Expression Analysis (LTEA) Assay for Bcl-2 (BAD) gene using HepaRG (AID 2283469). The method in brief:
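HepaRG, 48 h exposure, 8-pt half-log curve from 100 uM in 0.5% DMSO, duplicates. Readout: TaqMan qRT-PCR for BAD mRNA, housekeeping-normalised (ACTB/GAPDH/POLR2A); gain or loss fitted against DMSO baseline.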

Read-out in assay [7]: Bcl-2 (BAX) gene, BAX (gene 581)
In words: LTEA_HepaRG_BAX: Life Technologies and Expression Analysis (LTEA) Assay for Bcl-2 (BAX) gene using HepaRG (AID 2283470). The gist of the method:
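qRT-PCR read-out of BAX mRNA, normalized to three housekeeping genes, after 48 h chemical exposure of human HepaRG cells in serum-free induction medium; eight-point half-log series, top 100 uM, 0.5% DMSO vehicle; bidirectional fit versus DMSO.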

Read-out in assay [8]: adenosine kinase (ADK) gene, ADK (gene 132)
The experiment in a line: LTEA_HepaRG_ADK: Life Technologies and Expression Analysis (LTEA) Assay for adenosine kinase (ADK) gene using HepaRG (AID 2283471). The method in brief:
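Following 48 h exposure of HepaRG cells in 0.5% DMSO (top concentration 100 uM, duplicate wells), ADK mRNA induction or suppression was measured by qRT-PCR, normalised to ACTB/GAPDH/POLR2A, and fitted bidirectionally relative to vehicle.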

Read-out in assay [9]: Alpha-fetoprotein (AFP) gene, AFP (gene 174)
In words: LTEA_HepaRG_AFP: Life Technologies and Expression Analysis (LTEA) Assay for Alpha-fetoprotein (AFP) gene using HepaRG (AID 2283472). The method in brief:
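qRT-PCR (Fluidigm TaqMan) readout of AFP transcript, normalized to three housekeeping genes, fitted bidirectionally against 0.5% DMSO baseline. HepaRG cells received chemicals for 48 h in serum-free induction medium, top concentration 100 uM, half-log steps.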

Read-out in the next assay: BCL2L11 (gene 10018)
The experiment in a line: LTEA_HepaRG_BCL2L11: Life Technologies and Expression Analysis (LTEA) Assay for Bcl-2 (BCL2L11) gene using HepaRG (AID 2283473). The method in brief:
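BCL2L11 transcript levels are measured by Fluidigm qRT-PCR, normalized to three housekeeping genes. HepaRG cultures were plated 48 h, then treated 48 h with test chemical (top 100 uM, half-log, 0.5% DMSO vehicle); curves were fitted bidirectionally against DMSO.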

Read-out in assay [10]: Apolipoprotein A-V (APOA5) gene, APOA5 (gene 116519)
The experiment in a line: LTEA_HepaRG_APOA5: Life Technologies and Expression Analysis (LTEA) Assay for Apolipoprotein A-V (APOA5) gene using HepaRG (AID 2283474). The method in brief:
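APOA5 transcript levels were quantified by qRT-PCR, normalized to three housekeeping genes, after 48 h chemical treatment of HepaRG cells (8 points, 100 uM maximum, half-log steps, 0.5% DMSO). Curves fitted in both directions against vehicle.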

Read-out in assay [11]: Bcl-2 (BID) gene, BID (gene 637)
In words: LTEA_HepaRG_BID: Life Technologies and Expression Analysis (LTEA) Assay for Bcl-2 (BID) gene using HepaRG (AID 2283476). The gist of the method: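 HepaRG, 48 h exposure, 8-pt half-log series, top 100 uM, 0.5% DMSO vehicle, duplicates. Readout: BID mRNA by TaqMan qRT-PCR; housekeeping-normalized; bidirectional curve fit vs DMSO baseline.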

Read-out in a further assay: Caspase-3 (Homo sapiens) (UniProt P42574)
The experiment in a line: LTEA_HepaRG_CASP3: Life Technologies and Expression Analysis (LTEA) Assay for cysteine-aspartic acid protease (CASP3) using HepaRG (AID 2283477). The method in brief:
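Expression of CASP3 was quantified by TaqMan qRT-PCR against three housekeeping genes (ACTB, GAPDH, POLR2A), bidirectionally versus 0.5% DMSO. HepaRG cultures received compounds in duplicate, top 100 uM with half-log steps, for 48 h in serum-free induction medium.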

Read-out in assay [12]: Cytochrome P450 (CYP24A1), CYP24A1 (gene 1591)
The experiment in a line: LTEA_HepaRG_CYP24A1: Life Technologies and Expression Analysis (LTEA) Assay for Cytochrome P450 (CYP24A1) using HepaRG (AID 2283478). The gist of the method: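 mRNA of CYP24A1 quantified by TaqMan qRT-PCR (ACTB/GAPDH/POLR2A normalization) after 48 h chemical exposure of HepaRG cells, top concentration 100 uM, half-log steps, 0.5% DMSO vehicle, duplicates. Curves fitted bidirectionally against DMSO baseline.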

Read-out in assay [13]: Cytochrome P450 (CYP1A2), CYP1A2 (gene 1544)
The experiment in a line: LTEA_HepaRG_CYP1A2: Life Technologies and Expression Analysis (LTEA) Assay for Cytochrome P450 (CYP1A2) using HepaRG (AID 2283479). The method in brief:
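CYP1A2 transcript measured by TaqMan qRT-PCR against three housekeeping genes after 48-hour chemical exposure of HepaRG cells. Eight-point half-log series topping at 100 uM in 0.5% DMSO, duplicates; gain or loss fitted relative to vehicle.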

Read-out in assay [14]: cysteine-aspartic acid protease (CASP8), CASP8 (gene 841)
In words: LTEA_HepaRG_CASP8: Life Technologies and Expression Analysis (LTEA) Assay for cysteine-aspartic acid protease (CASP8) using HepaRG (AID 2283480). The method in brief: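 qRT-PCR readout of CASP8 mRNA, normalized to three housekeeping genes, after 48 h chemical exposure of HepaRG cells; 8-point half-log series, top 100 uM, 0.5% DMSO vehicle. Bidirectional curve fitting against DMSO baseline.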

Read-out in assay [15]: Cytochrome P450 (CYP2B6), CYP2B6 (gene 1555)
The experiment in a line: LTEA_HepaRG_CYP2B6: Life Technologies and Expression Analysis (LTEA) Assay for Cytochrome P450 (CYP2B6) using HepaRG (AID 2283481). The method in brief:
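CYP2B6 transcript level quantified by qRT-PCR against three housekeeping genes, fitted bidirectionally relative to DMSO. HepaRG cultures received chemicals for 48 h, 8-point half-log series from 100 uM in 0.5% DMSO, duplicate wells, serum-free induction medium.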

Read-out in assay [16]: Cytochrome P450 2C19 (Homo sapiens) (UniProt P33261)
The experiment in a line: LTEA_HepaRG_CYP2C19: Life Technologies and Expression Analysis (LTEA) Assay for CYP2C19 using HepaRG (AID 2283482). The method in brief:
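CYP2C19 transcript levels by qRT-PCR, normalized to three housekeeping genes, in HepaRG cells after 48 h chemical exposure. Eight-point half-log series topping at 100 uM, 0.5% DMSO vehicle. Increases and decreases both fitted against DMSO.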

Read-out in the next assay: CYP2C8 (gene 1558)
In words: LTEA_HepaRG_CYP2C8: Life Technologies and Expression Analysis (LTEA) Assay for CYP2C8 using HepaRG (AID 2283483). The method in brief:
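HepaRG (human liver line), 48 h chemical exposure, 8-pt half-log series from 100 uM, 0.5% DMSO vehicle. Readout: CYP2C8 transcript by qRT-PCR, housekeeping-normalized. Bidirectional fit vs DMSO baseline.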

Read-out in assay [17]: Apoptosis regulator Bcl-2 (Homo sapiens) (UniProt P10415)
In words: LTEA_HepaRG_BCL2: Life Technologies and Expression Analysis (LTEA) Assay for Bcl-2 gene using HepaRG (AID 2283475). The gist of the method:
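qRT-PCR read-out (Fluidigm TaqMan) of BCL2 transcript, normalised to three housekeeping genes, after 48 h chemical exposure of HepaRG cells; 8-point half-log series, top 100 uM, 0.5% DMSO vehicle. Gain or loss of signal fitted relative to DMSO baseline.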

Chain of Caspase-3 (Homo sapiens) (P42574 whole entry, looked up): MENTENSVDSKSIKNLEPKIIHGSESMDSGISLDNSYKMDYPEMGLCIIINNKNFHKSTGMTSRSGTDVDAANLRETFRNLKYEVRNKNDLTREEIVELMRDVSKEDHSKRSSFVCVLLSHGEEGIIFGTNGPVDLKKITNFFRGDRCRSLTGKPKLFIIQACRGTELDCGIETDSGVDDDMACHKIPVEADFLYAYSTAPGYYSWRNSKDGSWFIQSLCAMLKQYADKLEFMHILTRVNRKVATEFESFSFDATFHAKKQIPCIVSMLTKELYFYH
Chain of Cytochrome P450 2C19 (Homo sapiens) (P33261 whole entry, looked up): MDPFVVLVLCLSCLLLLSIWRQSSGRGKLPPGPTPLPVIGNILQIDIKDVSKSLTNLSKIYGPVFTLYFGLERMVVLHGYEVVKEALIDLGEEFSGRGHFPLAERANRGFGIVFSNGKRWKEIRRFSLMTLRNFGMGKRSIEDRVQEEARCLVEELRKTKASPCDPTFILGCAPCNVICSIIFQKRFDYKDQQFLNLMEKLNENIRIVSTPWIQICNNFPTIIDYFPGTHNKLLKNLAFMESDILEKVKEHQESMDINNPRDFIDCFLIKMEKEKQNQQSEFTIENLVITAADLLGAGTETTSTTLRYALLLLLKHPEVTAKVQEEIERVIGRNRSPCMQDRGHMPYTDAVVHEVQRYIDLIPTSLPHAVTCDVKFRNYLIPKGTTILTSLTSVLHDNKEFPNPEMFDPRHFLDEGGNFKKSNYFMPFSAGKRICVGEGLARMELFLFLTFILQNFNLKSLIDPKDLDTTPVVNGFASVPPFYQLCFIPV
Chain of Broad substrate specificity ATP-binding cassette transporter ABCG2 (Homo sapiens) (Q9UNQ0 whole entry, looked up): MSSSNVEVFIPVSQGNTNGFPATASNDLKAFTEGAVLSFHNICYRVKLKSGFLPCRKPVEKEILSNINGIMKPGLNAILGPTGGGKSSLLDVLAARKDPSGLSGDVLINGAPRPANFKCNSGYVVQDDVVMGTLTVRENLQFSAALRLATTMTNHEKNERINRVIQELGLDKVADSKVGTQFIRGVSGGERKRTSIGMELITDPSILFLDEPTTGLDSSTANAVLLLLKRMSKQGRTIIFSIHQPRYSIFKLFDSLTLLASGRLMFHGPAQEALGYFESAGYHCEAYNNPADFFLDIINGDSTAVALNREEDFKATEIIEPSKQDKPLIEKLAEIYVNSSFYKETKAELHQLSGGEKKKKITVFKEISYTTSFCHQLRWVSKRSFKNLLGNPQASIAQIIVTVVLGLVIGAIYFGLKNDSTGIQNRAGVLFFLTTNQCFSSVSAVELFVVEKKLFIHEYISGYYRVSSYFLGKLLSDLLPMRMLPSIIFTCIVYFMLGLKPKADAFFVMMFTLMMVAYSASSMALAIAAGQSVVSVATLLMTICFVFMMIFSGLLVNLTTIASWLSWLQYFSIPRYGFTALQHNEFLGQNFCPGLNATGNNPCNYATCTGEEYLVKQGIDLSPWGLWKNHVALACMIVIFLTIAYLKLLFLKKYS
Chain of Apoptosis regulator Bcl-2 (Homo sapiens) (P10415 whole entry, looked up): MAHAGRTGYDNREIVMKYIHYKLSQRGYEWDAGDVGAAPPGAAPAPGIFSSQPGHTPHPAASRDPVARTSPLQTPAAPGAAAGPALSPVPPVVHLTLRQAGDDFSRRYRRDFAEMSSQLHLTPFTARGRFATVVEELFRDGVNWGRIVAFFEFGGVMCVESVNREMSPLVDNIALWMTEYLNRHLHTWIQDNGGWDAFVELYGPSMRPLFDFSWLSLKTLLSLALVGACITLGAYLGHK

As for `COP(=S)(OC)SCN1C(=O)c2ccccc2C1=O`, the call in assay [1], in assay [2], in assay [3], in assay [4], in [5] and in assay [6] was inactive. Also, the compound was classed as inactive (in assay [7]; in assay [8]; in [9]; in the assay with BCL2L11 (gene 10018); in [10]; in assay [11]). The compound was classed as inactive (with Caspase-3 (Homo sapiens); in [12]; in [14]; in assay [16]; with CYP2C8 (gene 1558)). Moreover, the AC50 is 22.3 µM (active) in assay [13] and 50 µM (active) in assay [15].

Consider `Nc1ccc(Cc2ccc(N)cc2)cc1`, for which the call in [1], in assay [2], in assay [3], in assay [4], in assay [5] and in assay [6] was inactive. The compound was called inactive (in assay [7]; in assay [8]; in assay [9]; in the assay with BCL2L11 (gene 10018); in [10]; in assay [11]). For the same compound, the compound was classed as inactive (in the assay with Caspase-3 (Homo sapiens); in assay [12]; in assay [14]; with CYP2C8 (gene 1558)). Further, the figures for the AC50 in [13], in assay [15] and in [16] were 31.3 µM (active), 11.5 µM (active) and 14.5 µM (active), respectively.

Turning to `CCOc1cccc(C2(N3CCN(c4ccccc4)CC3)CCC(C)CC2)c1` (stereo unspecified), the compound was classed as inactive in [1], in assay [2], in [3], in assay [4], in assay [5] and in assay [6]. Moreover, the compound was called inactive (in assay [7]; in [8]; in assay [9]; with BCL2L11 (gene 10018); in assay [10]; in assay [17]). Also, the compound was classed as inactive (in assay [11]; with Caspase-3 (Homo sapiens); in assay [12]; in [14]; in [16]; with CYP2C8 (gene 1558)). Also, the AC50 in assay [13] was 16.6 µM (active).

Take `CCNS(=O)(=O)C(F)(F)C(F)(F)C(F)(F)C(F)(F)C(F)(F)C(F)(F)C(F)(F)C(F)(F)F`: the result in [1], in assay [2], in assay [3], in assay [4], in [5] and in [6] was inactive. Also, the compound was classed as inactive (in assay [7]; in [8]; with BCL2L11 (gene 10018); in assay [17]; in [11]; with Caspase-3 (Homo sapiens)). For the same compound, the call (in assay [13]; in assay [14]; in [15]; in [16]; with CYP2C8 (gene 1558)) was inactive. The results for the AC50 in [9] and in assay [10] were 65.2 µM (active) and 48.2 µM (active), respectively.
